Experimental data reported in PubChem BioAssay AID1851 (National Center for Advancing Translational Sciences (NCATS), 2009).
Where “and” joins values, the source holds several entries; their conditions need not be identical. Identical values can stand only once. Hit rate of the full screen: of about 16,000 compounds, about 5,700 (36%) were called active. About 24% were inconclusive and are not listed. The call rests on the fitted dose curve; in most records, active means well fitted curve in the direction sought with a large enough effect; inconclusive means small, poorly fitted or top-dose-only effect, or effect the other way; inactive means no such curve, though single readings can be large or run the other way. The list shows a part of the results.

Each compound was assayed against Cytochrome P450 1A2 (Homo sapiens) (UniProt P05177) (assay: Cytochrome panel assay with activity outcomes). Conditions: recombinant CYP, pro-luciferin dealkylation, luminescence, p450-cyp1a2; series mostly up to 57.1 µM; activity, negative = inhibition: at the top concentration.
On the % scale 0 is the no-effect control and ±100 the full control effect.

Sequence of Cytochrome P450 1A2 (Homo sapiens) (P05177 whole entry, looked up): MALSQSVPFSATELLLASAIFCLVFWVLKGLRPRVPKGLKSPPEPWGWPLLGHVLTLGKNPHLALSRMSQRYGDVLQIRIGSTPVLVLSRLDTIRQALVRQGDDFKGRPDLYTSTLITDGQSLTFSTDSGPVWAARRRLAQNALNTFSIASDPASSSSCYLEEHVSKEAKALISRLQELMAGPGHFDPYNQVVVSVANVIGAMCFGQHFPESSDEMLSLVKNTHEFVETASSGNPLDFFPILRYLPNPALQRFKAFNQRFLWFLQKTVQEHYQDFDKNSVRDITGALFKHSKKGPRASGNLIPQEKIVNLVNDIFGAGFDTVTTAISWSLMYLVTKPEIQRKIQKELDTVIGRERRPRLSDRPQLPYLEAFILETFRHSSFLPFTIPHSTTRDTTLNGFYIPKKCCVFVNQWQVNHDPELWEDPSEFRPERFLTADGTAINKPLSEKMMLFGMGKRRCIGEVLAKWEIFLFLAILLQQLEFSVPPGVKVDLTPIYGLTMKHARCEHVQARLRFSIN

SMILES | activity, negative = inhibition | AC50
C[C@@]12CC[C@H](O)C[C@@H]1CC[C@@H]1[C@@H]2CC[C@@]2(C)[C@@H](C3=CC(=O)OC3)[C@H](O)C[C@]12O | -18.3% [at 11.4 µM] (inactive) | 
CN(C)c1ccc(NC(=O)CN2C(=O)CN=C(c3ccccc3)c3ccccc32)cc1 |  | 10 µM (active)
C=C(CC1(C(C)NP(=O)(c2ccccc2)c2ccccc2)CC1)c1ccccc1 (stereo not given) |  | 15.8 µM (active)
CC(C)[C@@]1(NC(=O)[C@@H]2C[C@H]3c4cccc5[nH]cc(c45)C[C@@H]3N(C)C2)O[C@@]2(O)[C@H]3CCCN3C(=O)[C@H](Cc3ccccc3)N2C1=O | -4.49% (inactive) | 
CNC[C@H](O)c1ccc(O)cc1 | -7.35% [at 25.6 µM] (inactive) | 
CCC1(CC)C(=O)C=CNC1=O | -8.09% [at 25.6 µM] (inactive) | 
CCN1CCC2(CC1)NC(CO)(CO)CO2 | 2.62% (inactive) | 
COc1cc2c3cc1Oc1c(O)c(OC)cc4c1[C@@H](Cc1ccc(cc1)Oc1cc(ccc1O)C[C@H]3N(C)CC2)N(C)CC4 | -8.21% [at 11.4 µM] (inactive) | 
CN(C)CCOC(=O)COc1ccc(Cl)cc1 |  | 10 µM (active)
COC1=CC(=O)O[C@@H](/C=C\c2ccccc2)C1 |  | 3.16 µM (active)
Cc1cc(OCc2ccc([N+](=O)[O-])cc2)c2c3c(c(=O)oc2c1)CCCC3 |  | 2.24 µM (active)
C=C(C)[C@H]1CC[C@]2(C(=O)O)CC[C@]3(C)[C@@H](CC[C@H]4[C@@]5(C)CC[C@@H](O)C(C)(C)[C@@H]5CC[C@@]43C)[C@H]12 | 10.2% [at 25.6 µM] (inactive) | 
NN=C(N)N | -5.67% (inactive) | 
c1ccc(CN2CCN(Cc3ccc4c(c3)OCCO4)CC2)cc1 |  | inactive
CC1=C(C)[N+](=O)C2(O)CCCCC2(C)N1[O-] (stereo not given) | 12.4% (inactive) | 
c1csc(CN2CCCC3(CCNCC3)C2)n1 | -13% (inactive) | 
CN1[C@H]2CC(=O)C[C@@H]1[C@@H](O)C2 | -6.99% [at 25.6 µM] (inactive) | 
Cn1c(=O)c2[nH]cnc2n(C)c1=O.[CH2-][C@H](Cc1cccc2cc(C(=O)O)c(=O)oc12)OC.[Hg].[OH-] | -15.3% [at 11.4 µM] (inactive) | 
N#CC(C#N)=Cc1cc(O)c(O)c(O)c1 | -7.18% (inactive) | 
O=[As](O)(O)c1ccc2nc3cc([As](=O)(O)O)ccc3nc2c1 | -15.1% [at 11.4 µM] (inactive) | 
C[N+](C)(C)CCCCCCCCCC[N+](C)(C)C |  | inactive
Cc1ccc(C2CC(=O)C(C=NCCN3CCN(C(=O)Cc4ccccc4)CC3)=C(O)C2)cc1 (stereo not given) |  | inactive
NC(N)=Nc1ccc2[nH]c3c(c2c1)C[C@]1(O)[C@@H]2Cc4ccc(O)c5c4[C@]1(CCN2CC1CC1)[C@@H]3O5 | 4.44% (inactive) | 
CS(=O)(=O)N1CCCC(C(=O)N2CCC3(CC2)OCCO3)C1 (stereo not given) | -9.06% (inactive) | 
CCCCc1nc2ccccc2c(=O)n1-c1ccccc1[N+](=O)[O-] |  | 14.1 µM (active)

SMILES | activity, negative = inhibition | AC50
CCCCn1c(O)c(C(CC)=Nc2ccc(OC)cc2OC)c(=O)[nH]c1=O |  | 12.6 µM (active)
c1ccc(C[N+]23CN4CN(CN(C4)C2)C3)cc1 | -10.1% [at 2.29 µM] (inactive) | 
CN(C)C(=O)Oc1cccc([N+](C)(C)C)c1 | -8.66% (inactive) | 
N=C(N)n1cc(/C=N\N=C(N)N)cn1 | 7.8% [at 2.29 µM] (inactive) | 
C[C@]12CC[C@@H]3[C@H](CCC4=CC(=O)CC[C@]43C)[C@]1(O)CC[C@@]2(O)C(=O)CO | 4.85% [at 2.29 µM] (inactive) | 
CNC(=O)Oc1ccc2c(c1)[C@@]1(C)CCN(C)[C@@H]1N2C | -6.82% [at 25.6 µM] (inactive) | 
N[C@H](CCCCCP(=O)(O)O)C(=O)O | -15.1% (inactive) | 
Fc1ccccc1CCNCc1cccc(Cl)c1Cl |  | 5.62 µM (active)
C=Cn1ccnc1P(=S)(c1nccn1C=C)C1CCCCC1 | -21.2% (inactive) | 
CC1=C2C(=O)[C@@H]3[C@@H](CC=C4C[C@@H](O)CC[C@@]43C)[C@H]2CC[C@@]12O[C@H]1C[C@H](C)CN[C@H]1[C@@H]2C | -16.8% [at 11.4 µM] (inactive) | 
C=CCN1CCc2cccc3c2[C@@H]1Cc1ccc(O)c(O)c1-3 |  | 3.16 µM (active)
c1csc(CN2CCC3(CCNCC3)CC2)n1 | 2.27% (inactive) | 
CNC(=O)OCC[N+](C)(C)C | 10.7% (inactive) | 
CCN(CC)CCO[C@H]1CC[C@@]2(C)C(=CC[C@@H]3[C@H]2CC[C@]2(C)C(=O)CC[C@H]32)C1 | -19.9% (inactive) | 
C/C(=C\c1ccc(N(C)C)cc1)[N+](=O)[O-] |  | 1.41 µM (active)
COc1cc2c(cc1O)C[C@H]1c3c(cc(O)c(OC)c3-2)CCN1C |  | 2.51 µM (active)
Nc1ccncc1 | -10.7% (inactive) | 
COc1cc2c(cc1OC)[C@@]13CCN4CC5=CCO[C@H](CC(=O)O)[C@@H]([C@H]1N2)[C@H]5C[C@H]43 | -21.3% [at 11.4 µM] (inactive) | 
CC(=Nc1c(C)n(C)n(-c2ccccc2)c1=O)c1c(O)n(Cc2ccccc2)c(=O)[nH]c1=O | -6.48% (inactive) | 
COc1cc(/C=N/NC(=O)CN2CC(c3ccccc3)CC2=O)ccc1OC(=O)N(C)C (stereo not given) | -10.2% (inactive) | 
c1ccc(CCCCN2CCC(c3ccccc3)CC2)cc1 |  | 15.8 µM (active)
O=C(Nc1ccccc1)N1CCC2(CC1)CCN(C(=O)Oc1ccccc1)CC2 | -16.7% (inactive) | 
N[C@@H]1C=CC=C(C(=O)O)C1 | -6.11% (inactive) | 
CC(C)C[C@H]1C(=O)N2CCC[C@@H]2[C@]2(O)O[C@](NC(=O)[C@H]3C=C4c5cccc6[nH]c(Br)c(c56)C[C@H]4N(C)C3)(C(C)C)C(=O)N12 | -18% (inactive) | 
O=C1NC(=S)NC(=O)C1=Cc1cccc2cc3ccccc3cc12 |  | 0.398 µM (active)

SMILES | activity, negative = inhibition | AC50
CCCCCC[C@H]1C(=O)O[C@H](C)[C@H](NC(=O)c2cccc(NC=O)c2O)C(=O)O[C@@H](C)[C@H]1OC(=O)CC(C)C |  | inactive
c1cncc(CNCCN2CCNCC2)c1 | 6.05% [at 11.4 µM] (inactive) | 
CN(C(=O)Cc1ccc(Cl)c(Cl)c1)[C@@H](CN1CCCC1)c1cccc(OCC(=O)O)c1 | 2.92% (inactive) | 
O=C(O)[C@@H](O)[C@@H](O)[C@@H]1[O][Sb][O][C@@H]1CO | -5.14% [at 2.29 µM] (inactive) | 
CCN(CC)CCn1ncc2c(N)ncnc21 | -6.04% [at 11.4 µM] (inactive) | 
O=C(Nc1cccc(F)c1)N1CC2(CCNCC2)C1 | -5.1% (inactive) | 
C[C@@H]1Cc2cc3c(cc2C(c2ccc(N)cc2)=NN1)OCO3 |  | 5.01 µM (active)
COC(=O)N1CCC2(CCCN(C)C2)CC1 | 2.96% (inactive) | 
CN(C)C(=O)Oc1cc(OC(=O)N(C)C)cc([C@@H](O)CNC(C)(C)C)c1 | -3.04% [at 25.6 µM] (inactive) | 
Clc1ccc(C2=CCC[C@H]3CC[C@@H]2N3)cn1 |  | 15.8 µM (active)
Cn1cnc(CCN)c1 | -2.55% (inactive) | 
CCN(CC)CC#CCOC(=O)[C@@](O)(c1ccccc1)C1CCCCC1 |  | 1.26 µM (active)
CCN(CC)C(=O)N[C@H]1C[C@H]2c3cccc4[nH]cc(c34)C[C@@H]2N(C)C1 | -12.5% (inactive) | 
O=C(CNS(=O)(=O)c1cccs1)N1CCC2(CC1)OCCO2 |  | inactive
C[C@@]12C(=O)OC(=O)[C@@]1(C)[C@H]1CC[C@@H]2O1 | -6% (inactive) | 
CC[C@@H]1CN2CCc3cc(OC)c(OC)cc3[C@H]2C[C@@H]1C[C@@H]1NCCc2cc(O)c(OC)cc21 | -7.35% [at 25.6 µM] (inactive) | 
O=C(O)[C@@H]1C[C@H]1[C@@H](NP(=O)(c1ccccc1)c1ccccc1)c1ccccc1 | -1.59% (inactive) | 
C[C@H]1CN(C2CCC(C#N)(c3ccc(F)cc3)CC2)CC[C@@]1(C(=O)O)c1ccccc1 (stereo not given in full) | -0.959% [at 25.6 µM] (inactive) | 
Cn1c(O)c(C(=N)COc2ccccc2)c(=O)n(C)c1=O |  | 6.31 µM (active)
c1csc(CN2CC[C@@]3(CCCNC3)C2)n1 | -12.5% (inactive) | 
CNC(C)(C)Cc1ccccc1 | -1.89% [at 25.6 µM] (inactive) | 
C[C@@H]1O[C@@H](O[C@H]2C[C@@H](O)[C@]3(CO)[C@@H]4[C@@H](O)C[C@]5(C)[C@H]([C@@H]6COC(=O)C6)CC[C@@]5(O)[C@H]4CC[C@@]3(O)C2)[C@H](O)[C@H](O)[C@@H]1O | -2.23% (inactive) | 
C=C(C)[C@H]1CN[C@H](C(=O)O)[C@@H]1CC(=O)O | 6.18% (inactive) | 
Cc1sc2ccccc2c1CC1=NCCN1 |  | 2.51 µM (active)
C[N+]1([O-])[C@H]2CC[C@H]1CC(OC(=O)[C@@H](CO)c1ccccc1)C2 (stereo not given in full) | 0.783% [at 2.29 µM] (inactive) | 

SMILES | activity, negative = inhibition | AC50
C[N+]1(C)[C@@H]2CC[C@H]1CC(OC(=O)c1c[nH]c3ccccc13)C2 (stereo not given in full) | -2.58% (inactive) | 
CC(NCc1ccc(Cl)cc1)C(O)c1ccccc1 (stereo not given) |  | 14.1 µM (active)
NC(=O)c1ccc(C(=O)Nc2ccc([As](=O)(O)O)cc2)cc1 | -13.8% [at 2.29 µM] (inactive) | 
Cc1ccccc1OCCN=Cc1c(O)n(C)c(=O)n(C)c1=O |  | 12.6 µM (active)
N#C/C(=C\c1ccc(O)c(O)c1)C(=O)NCCCNC(=O)/C(C#N)=C/c1ccc(O)c(O)c1 | -13.5% (inactive) | 
CC(C)(C)C(=O)CP(=O)(O)O | -9.4% [at 11.4 µM] (inactive) | 
CCN(CC)c1ccc(/C=C2/C(=O)NC(=O)N(CC3CCCO3)C2=O)cc1 (stereo not given) |  | 12.6 µM (active)
C[C@]1(C(=O)O)[C@@H]2CC[C@@H](O2)[C@@]1(C)C(=O)O | 5.07% (inactive) | 
CCOC(=O)C1=C(C)OC(N)=C(C#N)C12C(=O)N(C)c1ccccc12 (stereo not given) | 10.1% (inactive) | 
CC(C)[C@]1(O)[C@@H](OC(=O)c2ccc[nH]2)[C@]2(O)[C@@]3(C)C[C@@]4(O)O[C@@]5([C@H](O)[C@@H](C)CC[C@]35O)[C@]2(O)[C@]41C | -17.2% [at 2.29 µM] (inactive) | 
Cc1cc(C)nc(NC2=NCCS2)n1 |  | 12.6 µM (active)
COc1ccc(NC(=O)N2CC[C@@]3(CCCN(C(=O)Oc4ccccc4)C3)C2)cc1 | -7.09% (inactive) | 
C[C@@]12CC[C@H](O[C@@H]3O[C@H](CO)[C@@H](O)[C@H](O)[C@@H]3O)C[C@@H]1CC[C@H]1[C@H]2CC[C@@]2(C)[C@@H](C3=CCOC3=O)CC[C@]12O | -11.7% [at 11.4 µM] (inactive) | 
Cc1cc[c]([Sb]2[O][C@H]([C@H](O)[C@H](O)C(=O)O)[C@@H](CO)[O]2)cc1 | -11.9% [at 11.4 µM] (inactive) | 
CCNC(=S)NC1CC2CCCC(C1)N2Cc1ccco1 (stereo not given) | 0.456% (inactive) | 
CCC(=O)Nc1ccc(N2CCN(CC)CC2)c(Cl)c1 | 5.31% (inactive) | 
O=C(Cc1ccc(Cl)c(Cl)c1)N1CCCC[C@H]1CN1CCCC1 |  | inactive
N#C/C(=C\c1ccc(O)c(O)c1)C(N)=S |  | 12.6 µM (active) and 6.31 µM (active)
CCCCn1c(O)c(C=NCCN2CCCCC2)c(=O)[nH]c1=O | -2.11% (inactive) | 
CC(=O)N[C@@H]1CCSC1=O | -5.47% [at 25.6 µM] (inactive) | 
Cc1ccc(S(=O)(=O)NCC2CCC(C(=O)N3CCC4(CC3)OCCO4)CC2)cc1 (stereo not given) | -4.19% (inactive) | 
c1ccc(N2CCC3(CCNCC3)CC2)nc1 | -11.5% (inactive) | 
O=C(c1ccccc1F)c1cn(Cc2ccccc2)c2ccccc12 |  | 7.08 µM (active)
O=[N+]([O-])c1cc(-c2ccc([As](=O)(O)O)cc2)ccc1[As](=O)(O)O | -10.9% [at 2.29 µM] (inactive) | 
Nc1ccc(S(=O)(=O)c2ccc(NCN3C(=O)NC(=O)C(=O)C3=O)cc2)cc1 | -12.8% [at 11.4 µM] (inactive) | 
